# Source: PubChem BioAssay (The Scripps Research Institute Molecular Screening Center)
# LYPLA2 inh: blocks human lysophospholipase 2, a PME1 counter-screen. O95372. recombinant LYPLA2, FP-Rh probe fluorescence polarization. inhibition, % at 5.9 µM. hit rate 0.38% among 320,000;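 active = inhibition above the screen-wide mean plus 3 SD, limit set per campaign, cut at about 26% in these data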;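 also: 0% = LYPLA2 with DMSO and 100% = wells lacking LYPLA2 enzyme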
# LYPLA1 counter: LYPLA1 (human) inhibition in PME1 counter-screen; O75608; recombinant LYPLA1, FP-Rh probe fluorescence polarization; inhibition, % at 5.9 µM; hit rate 0.16% among 320,000;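 active = inhibition above the mean of all tested compounds plus 3 SD, set per campaign, cut at about 14% in these data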;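 also: inhibitors block serine hydrolase probe labeling of LYPLA1 so polarization falls; 0% = enzyme with DMSO and 100% = wells lacking LYPLA1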
# Fam108B inh: counter-screen for RBBP9 inhibitors: inhibitors of mouse Fam108B | recombinant Fam108B, FP-Rh probe fluorescence polarization | hit rate 0.33% among 300,000 | inhibition, % at 9.51 µM | AID 1947;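 active = inhibition above the screen mean inhibition plus 3 SD, computed separately per campaign, cut at about 18% in these data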;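 also: inhibitors lower polarization as less probe binds the enzyme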
# PME-1 inh: blocks human protein phosphatase methylesterase 1; hit rate 0.53% among 320,000; inhibition, % at 5.9 µM; recombinant PME-1, FP-Rh probe fluorescence polarization; AID 2130; Q9Y570;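 active = inhibition above the campaign mean of all compounds plus 3 SD, cut at about 26% in these data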;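 also: competitive labeling of PME-1 active site by serine hydrolase directed probe; 0% = PME-1 with DMSO and 100% = wells lacking PME-1 enzyme; inhibitors block probe labeling so polarization falls and inhibition rises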
# PREPL inhibitor: human PREPL enzyme inhibition | recombinant PREPL, fluorescence polarization activity-based probe | hit rate 0.68% among 320,000 | inhibition, % at 5.96 µM | Q4J6C6 | AID 2751; in the data active = inhibition above about 43%;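 also: 0% = enzyme with DMSO and 100% = wells lacking enzyme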
# Target sequence (Q4J6C6 whole entry, looked up): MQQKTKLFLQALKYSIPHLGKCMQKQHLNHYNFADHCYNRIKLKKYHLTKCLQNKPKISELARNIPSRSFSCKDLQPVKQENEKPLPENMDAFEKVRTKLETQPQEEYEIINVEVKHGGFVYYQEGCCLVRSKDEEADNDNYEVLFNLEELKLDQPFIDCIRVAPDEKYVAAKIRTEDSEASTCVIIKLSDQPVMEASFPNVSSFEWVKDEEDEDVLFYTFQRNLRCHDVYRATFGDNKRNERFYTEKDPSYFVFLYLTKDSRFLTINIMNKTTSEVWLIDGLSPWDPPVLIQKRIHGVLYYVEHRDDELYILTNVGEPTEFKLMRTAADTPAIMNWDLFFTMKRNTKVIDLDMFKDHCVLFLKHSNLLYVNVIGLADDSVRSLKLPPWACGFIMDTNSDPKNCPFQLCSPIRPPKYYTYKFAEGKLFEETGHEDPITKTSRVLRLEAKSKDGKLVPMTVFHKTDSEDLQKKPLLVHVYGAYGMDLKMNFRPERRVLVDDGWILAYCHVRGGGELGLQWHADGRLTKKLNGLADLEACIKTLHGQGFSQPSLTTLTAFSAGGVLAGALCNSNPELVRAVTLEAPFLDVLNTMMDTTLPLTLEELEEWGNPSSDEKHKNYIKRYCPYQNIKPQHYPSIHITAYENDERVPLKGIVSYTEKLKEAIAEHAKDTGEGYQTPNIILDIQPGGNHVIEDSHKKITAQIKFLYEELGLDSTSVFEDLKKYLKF
# Fam108b inh conf: confirmation of mouse Fam108b serine hydrolase inhibitors | shares compounds with Fam108B inh | recombinant Fam108b, FP-Rh probe fluorescence polarization | inhibition, % at 9.51 µM | hit rate 44% among 930;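 active = inhibition above a limit from the primary screen, the mean over all compounds plus 3 SD, cut at about 19% in these data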;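 also: 0% = median of active Fam108b wells and 100% = catalytically dead S170A mutant; inhibitors free the probe so polarization falls as inhibition rises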
# Fam108b inh: inhibits mouse Fam108b in gel-based ABPP; shares compounds with Fam108B inh; recombinant Fam108b, fluorophosphonate probe; inhibition, % at 20 µM; hit rate 44% among 260; in the data active = inhibition above about 40%
# * = called active by the depositor; . = no result given. Only some compounds are listed: those with a hit (about 1.3% of all), similar ones and a draw of the others.
SMILES,LYPLA2 inh,LYPLA1 counter,Fam108B inh,PME-1 inh,PREPL inhibitor,Fam108b inh conf,others
O=C(Nc1ccc(-c2csc(Nc3ccccc3)n2)cc1)c1cc([N+](=O)[O-])cc(C(F)(F)F)c1,-8,-11,64*,1,3,87*,Fam108b inh=100*
Nc1nc(Sc2c([N+](=O)[O-])cc(C(F)(F)F)cc2[N+](=O)[O-])n[nH]1,-1,-3,-6,-4,-4,.,
COc1ccc2nc(-c3ccco3)c(-c3ccco3)nc2c1,4,-3,21*,-1,26,54*,Fam108b inh=35
COc1ccc(Nc2nc(-c3ccccc3O)nc3ccccc23)cc1,-4,-17,25*,17,11,-20,
O=C(N/N=C/c1c[nH]c2ccccc12)c1ccn(Cc2ccc(Cl)cc2Cl)n1,1,-10,21*,17,33,0,
COc1ccc(S(=O)(=O)N(C)C[C@H]2Oc3ccc(NS(=O)(=O)c4cn(C)cn4)cc3C(=O)N([C@H](C)CO)C[C@@H]2C)cc1,.,.,.,.,17,.,
Cc1cc(C(=O)CSc2ncccn2)c(C)n1Cc1ccco1,2,1,19*,-1,-2,5,
Cc1ccc(N2CC(C(=O)OCC(=O)Nc3ccc(Cl)cc3)CC2=O)cc1 (centres undefined),1,-3,.,0,-12,.,
Cc1c(-c2csc(N)n2)cnn1C,-3,-2,-4,4,1,.,
COc1ccc(S(=O)(=O)N2CCC(C(=O)NCCC(=O)Nc3ccc(Cl)cc3)CC2)cc1,1,1,-3,-6,5,.,
O=C(CSc1nnc(-c2ccc3c(c2)OCO3)o1)Nc1ncc(Cl)cc1Cl,2,-1,2,-4,-1,.,
Cc1cc(-c2csc(N)n2)c(C)n1-c1ccc(Cl)c(Cl)c1,3,2,-2,0,20,.,
COc1ccc(C(=O)/C=C2\Sc3ccccc3N2C)cc1,-5,2,3,4,36,.,
CC(=NNC(=O)c1cccc(Cl)c1)C1C(=O)c2ccccc2C1=O,.,.,.,.,.,.,Fam108b inh=0
CC1=CC(C#N)(C#N)C(C#N)(C#N)C(c2ccccc2)N1 (centres undefined),44*,42*,43*,50*,10,-2,
O=C(N/C(=C\c1ccccc1)C(=O)N1CCOCC1)c1ccco1,-4,-6,42*,-12,19,0,
Fc1ccc2nc(Nc3nc4cc5c(cc4s3)OCO5)sc2c1,-10,-5,40*,52*,23,46*,Fam108b inh=95*
CCN(c1ccccc1)S(=O)(=O)c1ccc(NC(=O)c2nc(S(C)(=O)=O)ncc2Cl)cc1,-5,-12,38*,17,-5,37*,Fam108b inh=80*
O=C1NN(c2cccc(Br)c2)C(=O)/C1=C\c1ccc(O)cc1,16,2,4,7,15,.,
COc1cc(OC)cc(C(=O)Oc2ccc(/C=N/Nc3nc4ccccc4s3)cc2OC)c1,-1,-4,26*,31*,6,12,
COc1ccccc1/C=C/C=N\N1CCN(Cc2ccccc2Cl)CC1,10,3,4,5,17,.,
CC(c1ccco1)N(C(=O)c1cccc(Br)c1)c1ccccn1 (centres undefined),-4,-6,3,-4,15,.,
Cc1cccc(C)c1NC(=O)Cn1c(CN2CCCCC2)nc2ccccc2c1=O,-12,-1,21*,-7,12,2,
CCC1Sc2ccc(S(=O)(=O)CCC(=O)Nc3ccc(NC(C)=O)cc3)cc2NC1=O (centres undefined),2,-1,1,5,5,.,
Cc1ccc(NS(=O)(=O)c2cccc(C(=O)N3CCCCCCC3)c2)cc1,2,0,1,9,4,.,
SMILES,LYPLA2 inh,LYPLA1 counter,Fam108B inh,PME-1 inh,PREPL inhibitor,Fam108b inh conf,others
O=C(NCCO)Nc1ccc2nc(-c3ccco3)c(-c3ccco3)nc2c1,4,-7,68*,25,42,45*,Fam108b inh=0
Cn1c(=O)c(C#N)c(-c2ccc(F)cc2)c2cc(C(=O)c3cc(Cl)cc(Cl)c3O)cnc21,3,1,22*,63*,-3,22*,
COc1cc(/C=N/Nc2nc3ccccc3s2)cc([N+](=O)[O-])c1O,5,9,21*,62*,17,12,
COc1ccc(-n2nc(C(=O)NCC(=O)N3CCN(c4ccccc4)CC3)c3ccccc3c2=O)c(OC)c1,22,-2,1,4,8,.,
CN(C)c1ccc(NC(=O)CSc2nc(N)c(C(=O)Nc3ccc(N(C)C)cc3)s2)cc1,1,-13,19*,20,26,-6,
O=[N+]([O-])c1ccc(O)c(/C=N/NC(=S)Nc2ccc(Cl)cc2Cl)c1,-1,5,43*,10,7,48*,
